Several values for one entry are separate records, joined by “and”; a condition that tells them apart may be missing. Identical values can stand only once. A number with no mark means an inactive call.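 How the source made its calls, unless noted: active means z-score of at least 1.8 in each of two replicates, scored against plate mean and spread of sample wells; inactive means the rest.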
target: NAD(+) hydrolase SARM1 (Homo sapiens) (UniProt Q6SZW1); assay: blocking NAD cleavage by SARM1 SAM-TIR – cell lysate, NAD-Glo luminescence (AID 1508614;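 active means compound whose remaining NAD level is above about 45 nM, limit read from the data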;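 further: higher remaining NAD means stronger inhibition of SARM1 NADase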); conditions: SAM-TIR HEK293T lysate NADase, at 1 µM, hits give high values
Sequence (Q6SZW1 whole entry, looked up): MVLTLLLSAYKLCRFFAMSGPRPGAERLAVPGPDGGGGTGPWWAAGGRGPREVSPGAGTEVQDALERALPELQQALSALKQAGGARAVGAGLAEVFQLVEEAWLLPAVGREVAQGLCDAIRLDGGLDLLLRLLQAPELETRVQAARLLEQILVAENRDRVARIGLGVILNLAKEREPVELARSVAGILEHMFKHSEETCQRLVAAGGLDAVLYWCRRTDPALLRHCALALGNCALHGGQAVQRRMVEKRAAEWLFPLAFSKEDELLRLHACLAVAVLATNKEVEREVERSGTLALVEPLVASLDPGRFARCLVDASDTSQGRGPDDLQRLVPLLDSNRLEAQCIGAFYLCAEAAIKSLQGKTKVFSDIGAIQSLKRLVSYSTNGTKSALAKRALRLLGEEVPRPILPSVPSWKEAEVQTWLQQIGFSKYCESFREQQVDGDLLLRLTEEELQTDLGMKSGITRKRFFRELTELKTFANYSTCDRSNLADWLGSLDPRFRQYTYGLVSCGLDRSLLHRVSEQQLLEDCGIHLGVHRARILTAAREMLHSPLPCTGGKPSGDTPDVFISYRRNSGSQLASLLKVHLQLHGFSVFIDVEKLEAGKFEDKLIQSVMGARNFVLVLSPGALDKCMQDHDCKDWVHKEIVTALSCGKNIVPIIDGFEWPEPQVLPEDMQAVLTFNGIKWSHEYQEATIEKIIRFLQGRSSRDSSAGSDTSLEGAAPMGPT

Point of comparison: `Oc1ccc(C2CNCCc3c2cc(O)c(O)c3Cl)cc1` (stereo not given), remaining NAD 10 nM. Against it:
- COc1cc2nc(N3CCN(C(=O)C4COc5ccccc5O4)CC3)nc(N)c2cc1OC (stereo not given) — the same, 10 nM
- Cc1ncc([N+](=O)[O-])n1CC(O)CCl (stereo not given) — the same, 10 nM
- CCc1oc2ccccc2c1C(=O)c1cc(Br)c(O)c(Br)c1 — the same, 10 nM
- CC(C)NCC(O)COc1ccc(CCOCC2CC2)cc1 (stereo not given) — the same, 10 nM
- C[C@@H]1C[C@H]2[C@@H]3CCC4=CC(=O)C=C[C@]4(C)[C@@]3(F)[C@@H](O)C[C@]2(C)[C@H]1C(=O)CO — the same, 10 nM
- O=C1CC2(CCCC2)CC(=O)N1CCCCN1CCN(c2ncccn2)CC1 — the same, 10 nM
- CN1CCC(=C2c3ccccc3C=Cc3ccccc32)CC1 — the same, 10 nM
- CCOC(=O)c1ncn2c1CN(C)C(=O)c1cc(F)ccc1-2 — the same, 10 nM
- CCCc1nc(C)c2c(=O)[nH]c(-c3cc(S(=O)(=O)N4CCN(CC)CC4)ccc3OCC)nn12 — 1.8-fold higher, 18 nM
- CC(c1cc2ccccc2s1)N(O)C(N)=O (stereo not given) — the same, 10 nM
- COC(=O)C1=C(C)NC(C)=C(C(=O)OCC(C)C)C1c1ccccc1[N+](=O)[O-] (stereo not given) — the same, 10 nM
- CC1(C)O[C@@H]2C[C@H]3[C@@H]4C[C@H](F)C5=CC(=O)C=C[C@]5(C)[C@@]4(F)[C@@H](O)C[C@]3(C)[C@]2(C(=O)CO)O1 — the same, 10 nM

target: Mitogen-activated protein kinase 7 (Homo sapiens) (UniProt Q13164); assay: Gal4-ERK5 driven luciferase induction – cell-based, HTS, primary screen (AID 1508626;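 active means luciferase signal above three times the same-plate solvent-only control wells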;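 further: luciferase driven by Gal4-ERK5 fusion binding five Gal4 sites before minimal TATA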); conditions: HeLa Gal4-ERK5 transactivation, 18 h, at 5 µM, hits give high values
Sequence (Q13164 whole entry, looked up, the tested form may be a part): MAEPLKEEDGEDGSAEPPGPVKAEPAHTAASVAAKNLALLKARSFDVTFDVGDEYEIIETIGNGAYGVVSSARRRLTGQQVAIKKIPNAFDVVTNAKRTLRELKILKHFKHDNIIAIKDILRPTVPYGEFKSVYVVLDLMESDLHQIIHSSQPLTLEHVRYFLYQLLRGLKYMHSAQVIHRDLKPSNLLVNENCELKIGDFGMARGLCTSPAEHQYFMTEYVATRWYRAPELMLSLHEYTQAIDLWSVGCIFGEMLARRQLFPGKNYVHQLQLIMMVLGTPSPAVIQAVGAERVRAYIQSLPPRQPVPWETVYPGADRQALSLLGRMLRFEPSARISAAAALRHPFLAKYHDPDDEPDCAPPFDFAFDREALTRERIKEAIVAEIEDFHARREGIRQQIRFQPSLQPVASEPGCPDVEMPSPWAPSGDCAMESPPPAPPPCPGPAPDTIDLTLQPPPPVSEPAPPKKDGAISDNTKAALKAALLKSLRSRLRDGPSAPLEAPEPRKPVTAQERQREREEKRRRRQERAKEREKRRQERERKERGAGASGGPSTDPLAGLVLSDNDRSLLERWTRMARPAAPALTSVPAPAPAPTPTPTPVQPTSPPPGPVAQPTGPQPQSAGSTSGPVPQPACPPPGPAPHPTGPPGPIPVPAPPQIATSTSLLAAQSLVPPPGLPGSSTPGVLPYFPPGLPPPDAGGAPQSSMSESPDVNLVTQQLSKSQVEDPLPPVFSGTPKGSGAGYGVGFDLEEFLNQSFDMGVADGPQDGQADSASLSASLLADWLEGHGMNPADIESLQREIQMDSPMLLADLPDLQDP

Point of comparison: `COc1ccc2nc(S(=O)Cc3ncc(C)c(OC)c3C)[nH]c2c1` (stereo not given), luciferase signal 68 AU. Against it:
- CC(C)[C@H](N)C(=O)OCCOCn1cnc2c(=O)[nH]c(N)nc21 — lower, 32 AU
- CN1CCC(=C2c3ccccc3CC(=O)c3sccc32)CC1 — higher, 76 AU
- Nc1nnc(-c2cccc(Cl)c2Cl)c(N)n1 — lower, 44 AU
- OCCOCCN1CCN(C2=Nc3ccccc3Sc3ccccc32)CC1 — lower, 48 AU
- COc1cc(OC)c(C(=O)CCCN2CCCC2)c(OC)c1 — lower, 40 AU
- C#C[C@]1(O)CC[C@H]2[C@@H]3CCc4cc(OC)ccc4[C@H]3CC[C@@]21C — higher, 80 AU
- COc1cc2nc(N3CCN(C(=O)C4CCCO4)CC3)nc(N)c2cc1OC (stereo not given) — lower, 64 AU
- CCN(CC)CCNC(=O)c1cc(Cl)c(N)cc1OC — higher, 100 AU
- COc1cc2c(cc1OC)C(=O)C(CC1CCN(Cc3ccccc3)CC1)C2 (stereo not given) — lower, 32 AU
- COc1ccc(C2CNC(=O)C2)cc1OC1CCCC1 (stereo not given) — higher, 72 AU
- CC(=O)O[C@H]1C[C@@H]2CC[C@@H]3[C@H](CC[C@@]4(C)[C@H]3C[C@H]([N+]3(C)CCCCC3)[C@@H]4OC(C)=O)[C@@]2(C)C[C@@H]1N1CCCCC1 — lower, 52 AU
- COc1cc2nc(N3CCN(C(=O)C4COc5ccccc5O4)CC3)nc(N)c2cc1OC (stereo not given) — lower, 32 AU
- Cc1ncc([N+](=O)[O-])n1CC(O)CCl (stereo not given) — lower, 36 AU
- CCc1oc2ccccc2c1C(=O)c1cc(Br)c(O)c(Br)c1 — lower, 52 AU
- C[C@@H]1C[C@H]2[C@@H]3CCC4=CC(=O)C=C[C@]4(C)[C@@]3(F)[C@@H](O)C[C@]2(C)[C@H]1C(=O)CO — lower, 32 AU
- O=C1CC2(CCCC2)CC(=O)N1CCCCN1CCN(c2ncccn2)CC1 — higher, 112 AU
- CN1CCC(=C2c3ccccc3C=Cc3ccccc32)CC1 — lower, 20 AU
- CCOC(=O)c1ncn2c1CN(C)C(=O)c1cc(F)ccc1-2 — lower, 60 AU
- CCCc1nc(C)c2c(=O)[nH]c(-c3cc(S(=O)(=O)N4CCN(CC)CC4)ccc3OCC)nn12 — lower, 60 AU
- CC(c1cc2ccccc2s1)N(O)C(N)=O (stereo not given) — lower, 36 AU
- COC(=O)C1=C(C)NC(C)=C(C(=O)OCC(C)C)C1c1ccccc1[N+](=O)[O-] (stereo not given) — higher, 72 AU
- CC1(C)O[C@@H]2C[C@H]3[C@@H]4C[C@H](F)C5=CC(=O)C=C[C@]5(C)[C@@]4(F)[C@@H](O)C[C@]3(C)[C@]2(C(=O)CO)O1 — higher, 124 AU

test system: not listed separately; assay: galactose survival enhancers in mitochondrial complex I cybrids – cell-based, galactose medium, ATP luminescence, primary screen (AID 1645843); conditions: complex I mutant cybrid cells, 72 h, hits give high values;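 further: positive z means more ATP and so rescue of galactose-driven cybrid death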

Point of comparison: `CCc1oc2ccccc2c1C(=O)c1cc(Br)c(O)c(Br)c1`, z-score -1.42. Against it:
- CC(C)[C@H](N)C(=O)OCCOCn1cnc2c(=O)[nH]c(N)nc21 — higher, 0.625
- COc1cc(OC)c(C(=O)CCCN2CCCC2)c(OC)c1 — higher, 0.65
- COc1cc2c(cc1OC)C(=O)C(CC1CCN(Cc3ccccc3)CC1)C2 (stereo not given) — higher, -0.225
- CC(=O)O[C@H]1C[C@@H]2CC[C@@H]3[C@H](CC[C@@]4(C)[C@H]3C[C@H]([N+]3(C)CCCCC3)[C@@H]4OC(C)=O)[C@@]2(C)C[C@@H]1N1CCCCC1 — higher, 0.335
- Cc1ncc([N+](=O)[O-])n1CC(O)CCl (stereo not given) — higher, 0.42

With `Nc1nnc(-c2cccc(Cl)c2Cl)c(N)n1` the z-score was 0.675 and 0.31 and 0.775.
For `OCCOCCN1CCN(C2=Nc3ccccc3Sc3ccccc32)CC1`, the z-score was -0.095 and 0.115.
In the case of `CCN(CC)CCNC(=O)c1cc(Cl)c(N)cc1OC`, the z-score was -0.285 and 0.055 and 0.595.
With `COc1cc2nc(N3CCN(C(=O)C4COc5ccccc5O4)CC3)nc(N)c2cc1OC` (stereo not given) the z-score was -0.385 and -0.73 and 0.525.
With `CCCc1nc(C)c2c(=O)[nH]c(-c3cc(S(=O)(=O)N4CCN(CC)CC4)ccc3OCC)nn12` the z-score was 0.68 and 0.485.
With `CC(c1cc2ccccc2s1)N(O)C(N)=O` (stereo not given) the z-score was 0.465 and 0.63.
With `COC(=O)C1=C(C)NC(C)=C(C(=O)OCC(C)C)C1c1ccccc1[N+](=O)[O-]` (stereo not given) the z-score was -1.86 and -2.
For `CC1(C)O[C@@H]2C[C@H]3[C@@H]4C[C@H](F)C5=CC(=O)C=C[C@]5(C)[C@@]4(F)[C@@H](O)C[C@]3(C)[C@]2(C(=O)CO)O1`, the z-score was -0.48 and 0.45.

From PubChem BioAssay
